# Measurements reported in ChEMBL document CHEMBL3988442, “University of Dundee, Small-Polar-MMV Screening Library” (2021).
# Screen size: about 66,000 compounds; about 960 (1.5%) showed an effect of 50% or more. The list comes from a sample in which strong results are over-represented; it also holds similar structures and randomly drawn compounds.
# System: Trypanosoma brucei
# Test: Trypanosoma brucei 72 hour study
# Format: functional, organism-based
# Parameters: scale not given: in the data most compounds retested in dose-response had high values
compound,measurement,setting,value
O=C(O)C(F)(F)F.O=C1CCC2(CCCN(CCc3ccccc3)C2)N1Cc1cccnc1 (stereo not given),Percent Effect,"30.3 µM, […]",-16.68%
CN(C)C(=O)[C@H]1C[C@@H]2CN(S(=O)(=O)Cc3ccccc3)C[C@H]1O2,Percent Effect,"30 µM, 30.03 µM",24.58%
COc1ccc(CN2CCO[C@H]3[C@H](OCc4ccncc4)CC[C@@H]32)cc1.O=C(O)C(F)(F)F.O=C(O)C(F)(F)F,Percent Effect,"30.3 µM, […]",-84.86%
Cc1nc(CN2CCCC2c2noc(C(C)C)n2)oc1C (stereo not given),Percent Effect,"30.3 µM, […]",12.42%
same,Percent Effect,"10 mM, 10 mM as filed; unlikely as a test dose",-15.34%
Cc1ccc(N(Cc2ccco2)C(=O)CC2=NN(C)C(=O)C2)cc1,Percent Effect,"30 µM, 30.03 µM",-11.27%
COCC1N(C(=O)c2ccc3c(c2)OCCCO3)[C@H]2CC[C@]1(O)CC2 (stereo not given in full),Percent Effect,"30.3 µM, […]",-35.32%
CNC(=O)C1CCN(C(=O)NCc2ccc(-c3ccn[nH]3)cc2)CC1,Percent Effect,"30.3 µM, […]",-16.44%
O=C(NCc1ccc(-c2ccn[nH]2)cc1)N1CCC(N2CCCC2)C1 (stereo not given),Percent Effect,"30 µM, 30.03 µM",50.84%
NC(=O)C1CCN(C(=O)NCc2ccc(-c3ccn[nH]3)cc2)CC1,Percent Effect,"30.3 µM, […]",-25.22%
CN(C)C(=O)CC1CC2(CCN(Cc3ccoc3)CC2)c2ccccc21.O=C(O)C(F)(F)F (stereo not given),Percent Effect,"30 µM, 30.03 µM",-22.74%
CC(C)n1cnnc1CCNCc1cn(CCC(N)=O)c2ccccc12,Percent Effect,"30.3 µM, […]",-18.24%
Cc1ccc(C(C)NCc2cn(CCC(N)=O)c3ccccc23)cc1C (stereo not given),Percent Effect,"30.3 µM, […]",96.45%
CC(NCc1cn(CCC(N)=O)c2ccccc12)c1nncn1C (stereo not given),Percent Effect,"30.3 µM, […]",-49.32%
CC(CN1CCC2(CC1)N=C(c1cccnc1)NC2=O)c1ccccc1 (stereo not given),Percent Effect,"30 µM, 30.03 µM",6.734%
COCC1CC2(CCN(C(=O)c3occc3C)CC2)CN1C(C)C.O=C(O)C(F)(F)F (stereo not given),Percent Effect,"30.3 µM, […]",-8.924%
CCCc1noc(CCC(=O)N2CCCC2c2ccsc2)n1 (stereo not given),Percent Effect,"30 µM, 30.03 µM",-44.02%
CCCc1noc(CN2CCCC2c2ccsc2)n1 (stereo not given),Percent Effect,"30 µM, 30.03 µM",55.39%
CCCc1noc(CN2CCCC2c2noc(C3CC3)n2)n1 (stereo not given),Percent Effect,"30.3 µM, […]",-16.45%
CS(=O)(=O)NCc1cnc2n1CCN(Cc1cccs1)CC2.O=C(O)C(F)(F)F,Percent Effect,"30 µM, 30.03 µM",-2.909%
O=C(O)[C@@H]1CN(C(=O)CCCc2ccc(F)cc2)C[C@H]1C1CC1,Percent Effect,"30 µM, 30.03 µM",-8.475%
N[C@H]1CN(C(=O)CCCc2ccc(F)cc2)C[C@@H]1C1CC1,Percent Effect,"30 µM, 30.03 µM",79.67%
CN(C)[C@H]1CN(C(=O)CCCc2ccc(F)cc2)C[C@@H]1C1CC1,Percent Effect,"30 µM, 30.03 µM",21.51%
O=C(NCc1cccs1)[C@@H]1CC[C@@H]2[C@@H](CCN2c2ncccn2)O1.O=C(O)C(F)(F)F,Percent Effect,"30 µM, 30.03 µM",-28.93%
CCC(Nc1ncccn1)c1ccc(OC)cc1 (stereo not given),Percent Effect,"30 µM, 30.03 µM",62.75%
COc1ccc(C(CN2CCN(C)CC2)Nc2ncccn2)cc1 (stereo not given),Percent Effect,"30 µM, 30.03 µM",-24.12%
CCC(Nc1ncccn1)c1cccnc1 (stereo not given),Percent Effect,"30 µM, 30.03 µM",-16.09%
CCC(C)Oc1ccc(CNCCNS(C)(=O)=O)cc1Cl (stereo not given),Percent Effect,"30 µM, 30.03 µM",0.13%
O=C(O)C(F)(F)F.O=C(O)C(F)(F)F.O=C1CC(c2ccncc2)C2(CCN(CCc3ccccc3)CC2)N1 (stereo not given),Percent Effect,"30 µM, 30.03 µM",36.79%
CS(=O)(=O)N1CCC2(CC1)CC(NCC1CC1)c1ccccc12.O=C(O)C(F)(F)F (stereo not given),Percent Effect,"30.3 µM, […]",3.499%
CN1CC2(CCCN(Cc3ccc(Oc4ccccc4)cc3)C2)OC1=O (stereo not given),Percent Effect,"30 µM, 30.03 µM",-7.898%
CN(Cc1cc(Br)cn1C)C(=O)Cc1cccc(O)c1,Percent Effect,"30 µM, 30.03 µM",-57.62%
CN(Cc1cc(Br)cn1C)C(=O)c1cccnc1,Percent Effect,"30 µM, 30.03 µM",-39.03%
CN(Cc1cc(Br)cn1C)C(=O)Cc1cccnc1,Percent Effect,"30 µM, 30.03 µM",102.7%
COc1ccc(CN2CC[C@H]3[C@H]2CC(=O)N3Cc2cccc(C)n2)cc1.O=C(O)C(F)(F)F.O=C(O)C(F)(F)F,Percent Effect,"30.3 µM, […]",-40.33%
Cc1cc(N2CCN(C(=O)c3cc(Cl)c[nH]3)CC2)nc(N)n1,Percent Effect,"30 µM, 30.03 µM",109.2%
Cc1cc(N2CCN(C(=O)c3cc(Cl)c[nH]3)CC2)nc(C)n1,Percent Effect,"30 µM, 30.03 µM",-21.87%
Cc1cc(N2CCN(C(=O)c3cc(Cl)c[nH]3)CC2)nc(C(C)C)n1,Percent Effect,"30 µM, 30.03 µM",-55.97%
Cc1ccc(CN(CCCN(C)C)Cc2cnc(C)n2C)o1.O=C(O)CC(O)(CC(=O)O)C(=O)O,Percent Effect,"30.3 µM, […]",-2.378%
CCn1c(C(=O)N2CCN(CC[S+](C)[O-])CC2)cc2ccccc21 (stereo not given),Percent Effect,10 µM,-31.07%
CN(C)c1cccc(CNC(=O)Nc2cc(C#N)ccc2Cl)n1,Percent Effect,"30.3 µM, […]",-223.5%
COCc1c(Cl)cccc1NC(=O)NCc1cccc(N(C)C)n1,Percent Effect,"30.3 µM, […]",55.78%
COc1ccc(C)c(NC(=O)NCc2cccc(N(C)C)n2)c1,Percent Effect,"30.3 µM, […]",-277.4%
CC(=O)c1ccc(NC(=O)NCc2cccc(N(C)C)n2)cc1C,Percent Effect,"30 µM, 30.03 µM",-17.1%
COc1cc(F)cc(NC(=O)NCc2cccc(N(C)C)n2)c1,Percent Effect,"30.3 µM, […]",-613%
COc1ccc(NC(=O)NCc2cccc(N(C)C)n2)c(Cl)c1,Percent Effect,"30.3 µM, […]",103.9%
N#Cc1cccc(C(=O)N2CCC3(CCC(=O)N(C4CC4)C3)CC2)c1,Percent Effect,"30 µM, 30.03 µM",-3.327%
O=C(O)C(F)(F)F.c1ccc(CN2CCc3c(CNc4nccs4)n[nH]c3C2)nc1,Percent Effect,"30 µM, 30.03 µM",-34.93%
Cc1ccn(CCC(=O)N2CCCC2c2nnc(-c3scnc3C)o2)n1 (stereo not given),Percent Effect,"30.3 µM, […]",-1.608%
Cc1cnc(-c2nc(C3CCCN(Cc4ccccc4C)C3)no2)cn1.Cl (stereo not given),Percent Effect,"30.3 µM, […]",-19.46%
Cn1ccc2c(-c3cc(N)nc(N4CCOCC4)n3)ccnc21,Percent Effect,"30 µM, 30.03 µM",69.92%
CCc1cc(-c2ccnc3c2ccn3C)nc(N2CCOCC2)n1,Percent Effect,"30 µM, 30.03 µM",-28.1%
Cn1ccc2c(-c3cc(N4CCOCC4)ncn3)ccnc21,Percent Effect,"30 µM, 30.03 µM",-20.01%
CCNc1nc(C(=O)N(C)Cc2nc(CC)no2)cs1,Percent Effect,"30 µM, 30.03 µM",-27.33%
CC(C)c1nc(C2CCCN2c2cnc3ccccc3n2)no1 (stereo not given),Percent Effect,"30.3 µM, […]",-0.9034%
CC(C)c1nc(C2CCCN2c2ccnc(C3CCCC3)n2)no1 (stereo not given),Percent Effect,"30.3 µM, […]",-51.91%
CC(C)c1nc(C2CCCN2c2cnc3cc(F)c(F)cc3n2)no1 (stereo not given),Percent Effect,"30.3 µM, […]",85.34%
Cc1noc(C)c1CN1CCc2ncnc(-c3ccoc3)c2CC1.O=C(O)C(F)(F)F,Percent Effect,"30.3 µM, […]",-51.79%
Cc1nc(CNCc2cccc(OC34CCCN(CC3)C4)c2)n[nH]1 (stereo not given),Percent Effect,"30 µM, 30.03 µM",3.883%
O=c1[nH]nc(CNCc2ccc(OC34CCCN(CC3)C4)cc2)[nH]1 (stereo not given),Percent Effect,"30 µM, 30.03 µM",-0.5692%
c1ccc(Oc2ccc(OC34CCCN(CC3)C4)cc2)cc1 (stereo not given),Percent Effect,"30.3 µM, […]",99.82%
COc1cc(C#N)ccc1OC12CCCN(CC1)C2 (stereo not given),Percent Effect,"30 µM, 30.03 µM",-13.64%
c1ccc(Oc2cccc(OC34CCCN(CC3)C4)c2)cc1 (stereo not given),Percent Effect,"30.3 µM, […]",99.26%
Cc1cnccc1CNCc1ccc(OC23CCCN(CC2)C3)cc1 (stereo not given),Percent Effect,"30 µM, 30.03 µM",6.423%
Cl.O=C(Nc1cccc(CNCc2cccs2)c1)C1CC1,Percent Effect,10 µM,-25.65%
O=C(CC1CCC2(CC1)CCN(Cc1ccncc1)CC2)N1CCCC1.O=C(O)C(F)(F)F,Percent Effect,"30.3 µM, […]",-30.07%
CCCn1c(N2CCCC(C)C2)nc2c(C)nn(C)c2c1=O (stereo not given),Percent Effect,"30.3 µM, […]",99.54%
CCCn1c(N2CCCC2)nc2c(C)nn(C)c2c1=O,Percent Effect,"30.3 µM, […]",-10.23%
CCCn1c(N2CCCCC2)nc2c(C)nn(C)c2c1=O,Percent Effect,"30.3 µM, […]",-27.42%
CC(C)CS(=O)(=O)N1C[C@H]2C[C@H](C(=O)N3CCOCC3)[C@@H](C1)O2,Percent Effect,"30.3 µM, […]",-39.74%
COc1ncccc1CNc1snc(Cl)c1C#N,Percent Effect,"30 µM, 30.03 µM",-23.85%
CC(C)c1cc(C(=O)NCCCN(C)C)nc(N2CCCC2)n1,Percent Effect,"30.3 µM, […]",85.35%
COCCCNC(=O)c1cc(C(C)C)nc(N2CCCC2)n1,Percent Effect,"30.3 µM, […]",-9.807%
CCN(CC)CCNC(=O)c1cc(C(C)C)nc(N2CCCC2)n1,Percent Effect,"30 µM, 30.03 µM",-3.491%
Cc1nc(C(=O)N2CC[C@@]3(C[C@@H](NS(C)(=O)=O)CCO3)C2)cs1,Percent Effect,"30.3 µM, […]",-224.6%
Cc1ccn(-c2ccc(NCc3ccnc(N4CCCCC4)c3)nn2)n1,Percent Effect,"30.3 µM, […]",100.1%
Cc1ccn(-c2ccc(NCc3cccnc3N3CCCCC3)nn2)n1,Percent Effect,"30.3 µM, […]",1.055%
Cc1ccn(-c2ccc(NCc3ccccc3F)nn2)n1,Percent Effect,"30.3 µM, […]",-5.586%
CC1c2ncc(CNC(=O)C3CC3)n2CCN1Cc1ccsc1.O=C(O)C(F)(F)F (stereo not given),Percent Effect,"30.3 µM, […]",-8.055%
N#Cc1cccc(S(=O)(=O)NC(=O)COCC(F)(F)F)c1,Percent Effect,"30.3 µM, […]",-64.9%
N#Cc1cccc(S(=O)(=O)NC(=O)CCOCC(F)(F)F)c1,Percent Effect,"30.3 µM, […]",72.29%
O=C(CCOCC(F)(F)F)NS(=O)(=O)c1cccnc1,Percent Effect,"30.3 µM, […]",-16.93%
CN(C)c1ncc(-c2cc(C(=O)NCCC#N)n(CC3CC3)c2)cn1.O=C(O)C(F)(F)F,Percent Effect,"30.3 µM, […]",-1.079%
Cn1cc(C(=O)N2CCCC(Cc3cccc4ncccc34)C2)cn1 (stereo not given),Percent Effect,"30.3 µM, […]",-45.5%
CC(C)(CNC(=O)NCCc1ccn(-c2ccccc2)n1)C(N)=O,Percent Effect,10 µM,-34.81%
O=C(CCNc1ncccn1)NCCc1ccn(-c2ccccc2)n1,Percent Effect,"30 µM, 30.03 µM",19.3%
CC(C)CCC(=O)NCCc1ccn(-c2ccccc2)n1,Percent Effect,10 µM,100.3%
CC(C)CC(=O)NCCCc1cc(N)n(-c2ccccc2)n1,Percent Effect,"30 µM, 30.03 µM",-23.13%
COCCNC(=O)NCCc1ccn(-c2ccccc2)n1,Percent Effect,"30 µM, 30.03 µM",42.02%
CC(C)(C)C(=O)NCCC(=O)NCCc1ccn(-c2ccccc2)n1,Percent Effect,10 µM,-35.6%
CC(C)(C)C(=O)NCCc1ccn(-c2ccccc2)n1,Percent Effect,"30 µM, 30.03 µM",103.6%
CCN(CC)C(=O)NCCc1ccn(-c2ccccc2)n1,Percent Effect,10 µM,99.69%
CCC(CC)C(=O)NCCc1ccn(-c2ccccc2)n1,Percent Effect,10 µM,-35.97%
CC(C)c1nc(C2CCCN2Cc2nnc(C3CCC3)o2)no1 (stereo not given),Percent Effect,10 µM,-24.2%
CN(C)CC(=O)N1CCCC1c1cncc(Oc2ccc(F)cc2)n1 (stereo not given),Percent Effect,"30.3 µM, […]",-19.56%
COc1c(C2CCCN2C(=O)c2ccc(C#N)c(C)n2)c(C)nn1C (stereo not given),Percent Effect,10 µM,-24.86%
same,Percent Effect,"30.3 µM, […]",0.3708%
Cc1ccccc1Cc1nc(CSc2nnc(N)n2C)no1,Percent Effect,"30.3 µM, […]",30.54%
Cc1ccccc1Cc1nc(CSc2nnc(N)n2C2CC2)no1,Percent Effect,"30.3 µM, […]",69.45%
CCc1nc(CSc2nnc(N)n2C2CC2)no1,Percent Effect,"30.3 µM, […]",-10.47%
